# Results reported in the supplement of paper PMC4466140.
# Tests used:
# Experiment in all cases: SPOT peptide array binding signal intensity (averaged, normalized) (arbitrary units (background-subtracted, floor 0; scale differs between SH3 domains)); higher = stronger binding of the SH3 domain to the peptide
# AgAbp1 = target: AgAbp1
# Summary of the method: (§1)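 Detection of bound protein relied on anti-GST antibody, an HRP anti-mouse secondary and luminol, with imaging and quantification in Genespotter. The bound protein was GST-fused SH3 domains from four yeast species, incubated at 10 μg/ml overnight at 4°C in TBS-based blocking buffer on cellulose membranes carrying synthetic 15-mer peptides with cysteines replaced by serines. Binding signal is normalized, background-subtracted spot intensity averaged over replicates, in arbitrary units that differ between domains.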
# AgBbc1 = target: AgBbc1
# Summary of the method: as §1
# AgBem1-D1 = target: AgBem1-D1
# Summary of the method: as §1
# AgBzz1-D1 = target: AgBzz1-D1
# Summary of the method: as §1
# AgBzz1-D2 = target: AgBzz1-D2
# Summary of the method: as §1
# AgCyk3 = target: AgCyk3
# Summary of the method: as §1
# AgFus1 = target: AgFus1
# Summary of the method: as §1
# AgHof1 = target: AgHof1
# Summary of the method: as §1
# AgHse1 = target: AgHse1
# Summary of the method: as §1
# AgLsb1 = target: AgLsb1
# Summary of the method: as §1
# AgLsb4 = target: AgLsb4
# Summary of the method: as §1
# AgMyo5 = target: AgMyo5
# Summary of the method: as §1
# AgNbp2 = target: AgNbp2
# Summary of the method: as §1
# AgRvs167 = target: AgRvs167
# Summary of the method: as §1
# AgSho1 = target: AgSho1
# Summary of the method: as §1
# AgSla1-D1-D2 = target: AgSla1-D1-D2
# Summary of the method: as §1
# AgSla1-D3 = target: AgSla1-D3
# Summary of the method: as §1
# CaAbp1-D1 = target: CaAbp1-D1
# Summary of the method: as §1
# CaAbp1-D2 = target: CaAbp1-D2
# Summary of the method: as §1
# CaBbc1 = target: CaBbc1
# Summary of the method: as §1
# CaBem1-D1 = target: CaBem1-D1
# Summary of the method: as §1
# CaBzz1-D1 = target: CaBzz1-D1
# Summary of the method: as §1
# CaBzz1-D2 = target: CaBzz1-D2
# Summary of the method: as §1
# CaCyk3 = target: CaCyk3
# Summary of the method: as §1
# CaFus1 = target: CaFus1
# Summary of the method: as §1
# CaHof1 = target: CaHof1
# Summary of the method: as §1
# CaHse1 = target: CaHse1
# Summary of the method: as §1
# CaLsb1 = target: CaLsb1
# Summary of the method: as §1
# CaLsb4 = target: CaLsb4
# Summary of the method: as §1
# CaMyo5 = target: CaMyo5
# Summary of the method: as §1
# CaNbp2 = target: CaNbp2
# Summary of the method: as §1
# CaRvs167 = target: CaRvs167
# Summary of the method: as §1
# CaRvs167-3 = target: CaRvs167-3
# Summary of the method: as §1
# CaSho1 = target: CaSho1
# Summary of the method: as §1
# CaSla1-D1-D2 = target: CaSla1-D1-D2
# Summary of the method: as §1
# CaSla1-D3 = target: CaSla1-D3
# Summary of the method: as §1
# ScAbp1 = target: ScAbp1
# Summary of the method: as §1
# ScBbc1 = target: ScBbc1
# Summary of the method: as §1
# ScBem1-D1 = target: ScBem1-D1
# Summary of the method: as §1
# ScBzz1-D1 = target: ScBzz1-D1
# Summary of the method: as §1
# ScBzz1-D2 = target: ScBzz1-D2
# Summary of the method: as §1
# ScCyk3 = target: ScCyk3
# Summary of the method: as §1
# ScFus1 = target: ScFus1
# Summary of the method: as §1
# ScHof1 = target: ScHof1
# Summary of the method: as §1
# ScHse1 = target: ScHse1
# Summary of the method: as §1
# ScLsb1 = target: ScLsb1
# Summary of the method: as §1
# ScLsb2 = target: ScLsb2
# Summary of the method: as §1
# ScLsb3 = target: ScLsb3
# Summary of the method: as §1
# ScLsb4 = target: ScLsb4
# Summary of the method: as §1
# ScMyo3 = target: ScMyo3
# Summary of the method: as §1
# ScMyo5 = target: ScMyo5
# Summary of the method: as §1
# ScNbp2 = target: ScNbp2
# Summary of the method: as §1
# ScPex13 = target: ScPex13
# Summary of the method: as §1
# ScRvs167 = target: ScRvs167
# Summary of the method: as §1
# ScSho1 = target: ScSho1
# Summary of the method: as §1
# ScSla1-D1-D2 = target: ScSla1-D1-D2
# Summary of the method: as §1
# ScSla1-D3 = target: ScSla1-D3
# Summary of the method: as §1
# SpAbp1-D1 = target: SpAbp1-D1
# Summary of the method: as §1
# SpBbc1 = target: SpBbc1
# Summary of the method: as §1
# SpBzz1-D1 = target: SpBzz1-D1
# Summary of the method: as §1
binder,measurement,setting,value
NENKKLPPAPTVFGL,SPOT peptide array binding signal intensity,AgAbp1,≤ 0
same,SPOT peptide array binding signal intensity,AgBbc1,≤ 0
same,SPOT peptide array binding signal intensity,AgBem1-D1,≤ 0
same,SPOT peptide array binding signal intensity,AgBzz1-D1,27
same,SPOT peptide array binding signal intensity,AgBzz1-D2,35
same,SPOT peptide array binding signal intensity,AgCyk3,≤ 0
same,SPOT peptide array binding signal intensity,AgFus1,≤ 0
same,SPOT peptide array binding signal intensity,AgHof1,19.5
same,SPOT peptide array binding signal intensity,AgHse1,72
same,SPOT peptide array binding signal intensity,AgLsb1,≤ 0
same,SPOT peptide array binding signal intensity,AgLsb4,25
same,SPOT peptide array binding signal intensity,AgMyo5,≤ 0
same,SPOT peptide array binding signal intensity,AgNbp2,≤ 0
same,SPOT peptide array binding signal intensity,AgRvs167,6.17
same,SPOT peptide array binding signal intensity,AgSho1,1550
same,SPOT peptide array binding signal intensity,AgSla1-D1-D2,4
same,SPOT peptide array binding signal intensity,AgSla1-D3,1.5
same,SPOT peptide array binding signal intensity,CaAbp1-D1,≤ 0
same,SPOT peptide array binding signal intensity,CaAbp1-D2,3
same,SPOT peptide array binding signal intensity,CaBbc1,≤ 0
same,SPOT peptide array binding signal intensity,CaBem1-D1,≤ 0
same,SPOT peptide array binding signal intensity,CaBzz1-D1,3.5
same,SPOT peptide array binding signal intensity,CaBzz1-D2,1.5
same,SPOT peptide array binding signal intensity,CaCyk3,≤ 0
same,SPOT peptide array binding signal intensity,CaFus1,36.5
same,SPOT peptide array binding signal intensity,CaHof1,0.25
same,SPOT peptide array binding signal intensity,CaHse1,≤ 0
same,SPOT peptide array binding signal intensity,CaLsb1,1.5
same,SPOT peptide array binding signal intensity,CaLsb4,≤ 0
same,SPOT peptide array binding signal intensity,CaMyo5,≤ 0
same,SPOT peptide array binding signal intensity,CaNbp2,≤ 0
same,SPOT peptide array binding signal intensity,CaRvs167,1.17
same,SPOT peptide array binding signal intensity,CaRvs167-3,≤ 0
same,SPOT peptide array binding signal intensity,CaSho1,398
same,SPOT peptide array binding signal intensity,CaSla1-D1-D2,≤ 0
same,SPOT peptide array binding signal intensity,CaSla1-D3,3.5
same,SPOT peptide array binding signal intensity,ScAbp1,≤ 0
same,SPOT peptide array binding signal intensity,ScBbc1,≤ 0
same,SPOT peptide array binding signal intensity,ScBem1-D1,1
same,SPOT peptide array binding signal intensity,ScBzz1-D1,11
same,SPOT peptide array binding signal intensity,ScBzz1-D2,6
same,SPOT peptide array binding signal intensity,ScCyk3,1
same,SPOT peptide array binding signal intensity,ScFus1,8
same,SPOT peptide array binding signal intensity,ScHof1,6
same,SPOT peptide array binding signal intensity,ScHse1,6.5
same,SPOT peptide array binding signal intensity,ScLsb1,≤ 0
same,SPOT peptide array binding signal intensity,ScLsb2,≤ 0
same,SPOT peptide array binding signal intensity,ScLsb3,≤ 0
same,SPOT peptide array binding signal intensity,ScLsb4,6
same,SPOT peptide array binding signal intensity,ScMyo3,≤ 0
same,SPOT peptide array binding signal intensity,ScMyo5,≤ 0
same,SPOT peptide array binding signal intensity,ScNbp2,≤ 0
same,SPOT peptide array binding signal intensity,ScPex13,254
same,SPOT peptide array binding signal intensity,ScRvs167,0.167
same,SPOT peptide array binding signal intensity,ScSho1,2310
same,SPOT peptide array binding signal intensity,ScSla1-D1-D2,≤ 0
same,SPOT peptide array binding signal intensity,ScSla1-D3,4.5
same,SPOT peptide array binding signal intensity,SpAbp1-D1,≤ 0
same,SPOT peptide array binding signal intensity,SpBbc1,4.5
same,SPOT peptide array binding signal intensity,SpBzz1-D1,126
